Test results from PubChem BioAssay (Tox21).
Inconclusive results are not listed. Entries that show only a call come without a potency. Activity calls are given as the source filed them. Calls come from the whole dose curve; as a rule, active = well fitted activation curve with a large enough effect in the repeat runs; inconclusive = weak or mixed curves; inactive = flat fitted curve, though single readings scatter.

Test: A CellTox Green Cytotoxicity Assay to monitor cytotoxicity in HepG2 cells - 32 hour (AID 1224883); note: nearly all actives have a fitted effect of over 50% in size
Conditions: CellTox Green fluorescence; series mostly up to 76.8 µM
Source text: National Center for Advancing Translational Sciences [NCATS]
NIH Chemical Genomics Center [NCGC]
U.S. Environmental Protection Agency [EPA]
National Institutes of Environmental Health Sciences [NIEHS]
National Toxicology Program [NTP]
Cell-based models are critical for drug discovery. Determining the natural cytotoxic effects resulting from test compounds is an essential research activity. A CellTox Green Cytotoxicity Assay to monitor cytotoxicity in real time of continues cell culture during 40 hours of the compound treatment was used to screen Tox21 10K library compounds in HepG2 cells. CellTox Green Cytotoxicity Assay is a nonlytic, homogeneous, biofluorescent method to measure cytotoxicity in cell culture after experimental manipulation. The assay system uses a proprietary asymmetric cyanine dye that is excluded from viable cells but preferentially stains the dead cell's DNA. […] Viable cells produce no appreciable increases in fluorescence. Therefore, the fluorescence signal produced by the binding interaction with dead cell DNA is proportional to cytotoxicity.
The mixture of HepG2 cell suspension and reagents were dispensed at 600cells/6 ul/well in 1536-well tissue culture treated black solid bottom plates using a Multidrop dispenser. After the assay plates were incubated at a 37 C/5% CO2 incubator for 5 hours, 23 nL of compounds dissolved in DMSO, positive and negative controls was transferred to the assay plate by a pintool work station. The plates were incubated at 37 C for 40 hours. The fluorescence intensity were measured at 0h, 8h, 16h, 24h, 32h and 40h time points using ViewLux plate reader during compound treatment.
Potency is the fitted concentration of half-maximal effect.

SMILES	Potency	cytotoxicity increase
CCCCCc1ccc(O)cc1	49 µM (active)	
CCOC(=O)[C@H](O)[C@@H](O)C(=O)OCC	inactive	
CC1=CC[C@@H](C(C)(C)O)CC1	inactive	
CC(C)C(=O)C(C)C	inactive	
COc1cc(C(C)C)ccc1C		-14.3% [at 15.8 µM] (inactive)
O=[N+]([O-])c1ccc(CO)cc1	inactive	
C=CC(=O)O[C@H]1C[C@@H]2CC[C@@]1(C)C2(C)C	inactive	
CCCCCCCCSCc1cc(C)c(O)c(CSCCCCCCCC)c1	inactive	
CC(=O)Nc1ccc(N=Nc2cc(C)ccc2O)cc1	inactive	
O=C1OC(O)C(C(Cl)Cl)=C1Cl (stereo not given)	45 µM (active)	
CCC(=O)OC/C=C(\C)CCC=C(C)C	inactive	
CN1CCN(C)CC1	inactive	
C=C(C)C1CCC(C)CC1O (stereo not given)	inactive	
CN1CC[C@H](c2c(O)cc(O)c3c(=O)cc(-c4ccccc4Cl)oc23)[C@H](O)C1	0.213 µM (active)	
Cc1cccc2c1ccc1ccccc12	inactive	
Cc1ccc(C2OC[C@@H]3OC(c4ccc(C)cc4)O[C@H]([C@H](O)CO)[C@@H]3O2)cc1 (stereo not given in full)	inactive	
CN(C/C=C/c1ccccc1)Cc1cccc2ccccc12	23.9 µM (active)	
O=C(CCCCCCCCc1cccnc1)N1CCC(C=C(c2ccccc2)c2ccccc2)CC1	inactive	
Oc1cccc2c(O)cccc12	inactive	
C=C(C)CCO	inactive	

SMILES	Potency	cytotoxicity increase
Cc1ccc2n[nH]nc2c1	inactive	
NC(=O)c1ccccc1Cl	inactive	
CN1CCN(c2ccccc2/C=C2\SCCN(c3ccc(Cl)c(Cl)c3)C2=O)CC1	21.9 µM (active)	
CC/C=C\C/C=C\C/C=C\CCCCCCCC(=O)OC	inactive	
C=CCc1cc(S(=O)(=O)c2ccc(O)c(CC=C)c2)ccc1O	inactive	
CC(Cc1ccc(O)c(O)c1)C(C)Cc1ccc(O)c(O)c1 (stereo not given)	43.6 µM (active)	
CCOC(=O)C1=NN(c2ccc(Cl)cc2Cl)C(C)(C(=O)OCC)C1 (stereo not given)	inactive	
N#Cc1nc(Cl)c(Cl)c(Cl)c1Cl	27.5 µM (active)	
C[C@H]1O[C@@H](O[C@H]2CC[C@@]3(C)[C@H](CC[C@@H]4[C@@H]3C[C@@H](O)[C@]3(C)[C@@H](C5=CC(=O)OC5)CC[C@]43O)C2)C[C@H](O)[C@@H]1O[C@H]1C[C@H](O)[C@H](O[C@H]2C[C@H](O)[C@H](O[C@@H]3O[C@H](CO)[C@@H](O)[C@H](O)[C@H]3O)[C@@H](C)O2)[C@@H](C)O1	inactive	
Brc1cc(Br)cc(Br)c1	inactive	
COc1cc([C@@H]2c3cc4c(cc3[C@@H](O[C@@H]3O[C@@H]5CO[C@@H](C)O[C@H]5[C@H](O)[C@H]3O)[C@H]3COC(=O)[C@H]23)OCO4)cc(OC)c1O	48.4 µM (active)	
Cc1ccc(S(=O)(=O)C(I)I)cc1	43.6 µM (active)	
O=c1cc[nH]cc1	inactive	
CC(C)c1ccc2sc3ccccc3c(=O)c2c1	inactive	
CC/C=C(\C)C=O	inactive	
CC(C)=NNC(N)=S	inactive	
C=CC(=O)OCCOC1C2CCC1C1CC=CC12 (stereo not given)		-7.81% [at 15.8 µM] (inactive)
O=C(c1ccccc1)c1ccc(Cl)cc1	inactive	
CC(=O)CC(N)=O	inactive	
O[Si](c1ccccc1)(c1ccccc1)c1ccccc1	inactive	
